The supplement of paper PMC12645437, “Orthogonal IMiD-Degron Pairs Induce Selective Protein Degradation in Cells” (ACS Chemical Biology, 2025)
In all, about 8,300 sequences were measured (“log2 fold change of degron read counts, EGFP-low vs EGFP+ sorted cells (limma voom), compound-induced degradation”: median about -1.1, highest 2% from about 3.2 on). The entries come from a sample that favours the highest values as a whole.

T1: CRBN, Q96SW2
T1 chain: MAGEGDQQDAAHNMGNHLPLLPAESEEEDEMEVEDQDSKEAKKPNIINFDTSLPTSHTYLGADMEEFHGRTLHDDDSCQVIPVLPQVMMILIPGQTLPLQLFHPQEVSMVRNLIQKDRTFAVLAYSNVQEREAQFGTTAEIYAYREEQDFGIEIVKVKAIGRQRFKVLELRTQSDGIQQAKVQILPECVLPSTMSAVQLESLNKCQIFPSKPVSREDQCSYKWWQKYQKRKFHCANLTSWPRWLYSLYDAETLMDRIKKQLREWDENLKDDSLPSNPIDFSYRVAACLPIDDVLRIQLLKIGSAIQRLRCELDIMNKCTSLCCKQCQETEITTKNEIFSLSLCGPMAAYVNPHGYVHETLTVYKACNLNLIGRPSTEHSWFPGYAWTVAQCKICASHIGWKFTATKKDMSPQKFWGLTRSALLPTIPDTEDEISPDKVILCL


Biological target: T1, CRBN, Q96SW2
Test: log2 fold change of degron read counts, EGFP-low vs EGFP+ sorted cells (limma voom), compound-induced degradation; higher = more compound-induced degradation of the degron-EGFP fusion; degrons are variants of IKZF1/3 zinc finger 2; compound dose not given here
Conditions: Jurkat, 18 h
[1] = compound: compound 19 (5-tert-butyl-thalidomide)
[2] = compound: compound 22 (5-morpholino-thalidomide)
[3] = compound: compound 33 (diphenyl IMiD analogue)
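Note: pooled lentiviral library of zinc finger degron-EGFP fusions in mCherry-positive Jurkat cells, FACS-sorted after compound exposure, with degron abundance counted by next-generation sequencing.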

Sequence | log2 fold change of degron read counts [1] | log2 fold change of degron read counts [2] | log2 fold change of degron read counts [3] | log2 fold change of degron read counts (compound: thalidomide)
FECEQCGADFTQKGNLLRHIKL [46F_47E_49E_50Q_52G_53A_54D_55F_67L_, Q9UKT9] | -3.85 | -4.35 | -2.06 | -2.36
FWCPVCGALFTQKGNLLRHIKL [46F_47W_49P_50V_52G_53A_54L_55F_67L_, Q9UKT9] | 1.3 | 2.3 | 1.77 | 0.113
FYCEICGREFTQKGNLLRHIKL [46F_47Y_49E_50I_52G_53R_54E_55F_67L_, Q9UKT9] | -0.515 | -1.07 | -0.325 | -1.93
FGCPICGHWFTQKGNLLRHIKL [46F_47G_49P_50I_52G_53H_54W_55F_67L_, Q9UKT9] | -1.35 | -2.19 | -1.6 | -1.77
FFCEVCGANFTQKGNLLRHIKL [46F_47F_49E_50V_52G_53A_54N_55F_67L_, Q9UKT9] | 2.83 | 3.44 | 1.84 | 1.47
FECEVCGANFTQKGNLLRHIKL [46F_47E_49E_50V_52G_53A_54N_55F_67L_, Q9UKT9] | -0.492 | -1.03 | 2.04 | 2.31
FWCEVCGANFTQKGNLLRHIKL [46F_47W_49E_50V_52G_53A_54N_55F_67L_, Q9UKT9] | 3.33 | 3.86 | 2.16 | 1.61
FICEVCGANFTQKGNLLRHIKL [46F_47I_49E_50V_52G_53A_54N_55F_67L_, Q9UKT9] | -0.804 | 2.54 | 2.03 | 2.44
FLCEVCGANFTQKGNLLRHIKL [46F_47L_49E_50V_52G_53A_54N_55F_67L_, Q9UKT9] | -0.0798 | -0.418 | 0.939 | 1.25
FHCEVCGANFTQKGNLLRHIKL [46F_47H_49E_50V_52G_53A_54N_55F_67L_, Q9UKT9] | 0.846 | 0.806 | -0.028 | -0.545
FVCEVCGANFTQKGNLLRHIKL [46F_47V_49E_50V_52G_53A_54N_55F_67L_, Q9UKT9] | -0.0108 | 2.6 | 2.09 | 2.74
FQCEVCGANFTQKGNLLRHIKL [46F_47Q_49E_50V_52G_53A_54N_55F_67L_, Q9UKT9] | 0.104 | 1.29 | 1.34 | 3.56
FYCEVCGANFTQKGNLLRHIKL [46F_47Y_49E_50V_52G_53A_54N_55F_67L_, Q9UKT9] | 3.26 | 3.88 | 2.56 | 1.5
FTCEVCGANFTQKGNLLRHIKL [46F_47T_49E_50V_52G_53A_54N_55F_67L_, Q9UKT9] | -0.297 | 1.72 | 1.21 | 2.03
FMCEVCGANFTQKGNLLRHIKL [46F_47M_49E_50V_52G_53A_54N_55F_67L_, Q9UKT9] | -0.728 | 0.197 | 2.72 | 1.11
FNCEVCGANFTQKGNLLRHIKL [46F_47N_49E_50V_52G_53A_54N_55F_67L_, Q9UKT9] | 2.09 | 0.096 | -0.251 | -0.321
FHCNICGAHFTQKGNLLRHIKL [46F_47H_49N_50I_52G_53A_54H_55F_67L_, Q9UKT9] | 0.23 | -0.286 | -0.308 | -1.49
FGCPICGHQFTQKGNLLRHIKL [46F_47G_49P_50I_52G_53H_54Q_55F_67L_, Q9UKT9] | -1.23 | -2.85 | -2.17 | -2.38
FVCEVCGAWFTQKGNLLRHIKL [46F_47V_49E_50V_52G_53A_54W_55F_67L_, Q9UKT9] | -1.7 | -0.89 | 0.622 | 0.0931

Sequence | log2 fold change of degron read counts [1] | log2 fold change of degron read counts [2] | log2 fold change of degron read counts [3] | log2 fold change of degron read counts (compound: thalidomide)
FLCDQCGAMFTQKGNLLRHIKL [46F_47L_49D_50Q_52G_53A_54M_55F_67L_, Q9UKT9] | -3.11 | -2.68 | -1.79 | -2.7
FICNQCGRAFTQKGNLLRHIKL [46F_47I_49N_50Q_52G_53R_54A_55F_67L_, Q9UKT9] | -2.99 | -3.18 | -3.02 | -2.57
FGCNQCGAHFTQKGNLLRHIKL [46F_47G_49N_50Q_52G_53A_54H_55F_67L_, Q9UKT9] | -2.35 | -2.82 | -1.79 | -2.17
FRCEICGHQFTQKGNLLRHIKL [46F_47R_49E_50I_52G_53H_54Q_55F_67L_, Q9UKT9] | -3.28 | -3.74 | -2.48 | -2.14
FQCDVCGACFTQKGNLLRHIKL [46F_47Q_49D_50V_52G_53A_54C_55F_67L_, Q9UKT9] | -1.14 | 1.47 | 0.493 | 3.01
FLCSVCGHLFTQKGNLLRHIKL [46F_47L_49S_50V_52G_53H_54L_55F_67L_, Q9UKT9] | -2.16 | -2.42 | -2.1 | -2
LYCPICGFQCTQKGNLLRHIKL [46L_47Y_49P_50I_52G_53F_54Q_55C_67L_, Q9UKT9] | 3.45 | 3.56 | 2.59 | 1.87
LQCPICGFQCTQKGNLLRHIKL [46L_47Q_49P_50I_52G_53F_54Q_55C_67L_, Q9UKT9] | 1.01 | 1.71 | 1.77 | 3.45
LWCPICGFQCTQKGNLLRHIKL [46L_47W_49P_50I_52G_53F_54Q_55C_67L_, Q9UKT9] | 3.21 | 3.52 | 2.81 | 1.97
LRCPICGFQCTQKGNLLRHIKL [46L_47R_49P_50I_52G_53F_54Q_55C_67L_, Q9UKT9] | 0.722 | 0.186 | 1.12 | 1.62
LDCPICGFQCTQKGNLLRHIKL [46L_47D_49P_50I_52G_53F_54Q_55C_67L_, Q9UKT9] | 0.742 | 0.239 | 0.58 | 1.8
LMCPICGFQCTQKGNLLRHIKL [46L_47M_49P_50I_52G_53F_54Q_55C_67L_, Q9UKT9] | 0.282 | 1.65 | 2.68 | 2.37
LCCPICGFQCTQKGNLLRHIKL [46L_47C_49P_50I_52G_53F_54Q_55C_67L_, Q9UKT9] | 2.04 | 2.42 | 2.76 | 2.48
LICPICGFQCTQKGNLLRHIKL [46L_47I_49P_50I_52G_53F_54Q_55C_67L_, Q9UKT9] | 0.317 | 2.57 | 2.11 | 2.94
LKCPICGFQCTQKGNLLRHIKL [46L_47K_49P_50I_52G_53F_54Q_55C_67L_, Q9UKT9] | -0.0362 | -1.47 | -1.46 | 0.648
LFCPICGFQCTQKGNLLRHIKL [46L_47F_49P_50I_52G_53F_54Q_55C_67L_, Q9UKT9] | 3.36 | 3.29 | 2.33 | 2.04
LTCPICGFQCTQKGNLLRHIKL [46L_47T_49P_50I_52G_53F_54Q_55C_67L_, Q9UKT9] | 0.773 | 2.5 | 2.25 | 2.88
LNCPICGFQCTQKGNLLRHIKL [46L_47N_49P_50I_52G_53F_54Q_55C_67L_, Q9UKT9] | 1.88 | 1.12 | 0.537 | 1.19
